Compounds with a hit are over-represented: about 4.6% of the library has one in this group of screens.
V-ATPase pH – regulators of yeast V-ATPase proton pumping, primary screen, pHLuorin cytosolic pH fluorescence | response, % at 10 µM | S. cerevisiae | 350,000 compounds, 0.37% hits; in the data active = response mostly above about 7.3%, no sharp cut-off; inactive = mostly below about 5.4%; note: actives read high
SKKanGAS inh – S. pyogenes SKKanGAS growth inhibitors in kanamycin, primary screen, streptokinase expression inhibitor project, SKKanGAS strain, BacTiter-Glo luminescence | AID 1662, 2009 | 6 h | inhibition, % at 7.5 µM | 300,000 compounds, 1.3% hits;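 active = mean replicate score, as percent of positive control median, at least 50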;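 note: strain carries kanamycin resistance gene driven by streptokinase promoter and grows in 40 µg/ml kanamycin; loss of luminescence reflects streptokinase promoter inhibition or plain growth inhibition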
PfHsp90 set2 – growth inhibition of PfHsp90-expressing yeast, primary screen, antimalarial PfHsp90 inhibitor project, S. cerevisiae, BacTiter-Glo luminescence, single point, set 2 | 310,000 compounds, 0.32% hits | BacTiter-Glo ATP, 48 h; yeast lacking PDR1 and PDR3 efflux regulators | inhibition, % at 9.4 µM;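 active = every replicate shows inhibition above about 80%, whatever the replicate mean, limit read from the data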
tim10-1 inh – growth inhibitors of tim10-1 mutant yeast, primary screen, luminescence, uHTS. S. cerevisiae tim10-1 ts strain growth, BacTiter-Glo, 24 h. inhibition, % at 20 µM. 330,000 compounds, 2.2% hits;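 active = inhibition of at least 40%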;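 note: mutant grown at 25 °C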
TIM10 inh – growth inhibitors of isogenic TIM10 control yeast, primary screen, counter-screen for tim10-1 yeast inhibitor project, luminescence, uHTS; S. cerevisiae TIM10 strain growth, BacTiter-Glo luminescence, 24 h; inhibition, % at 10 µM; 330,000 compounds, 1.4% hits;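 active = inhibition of 40% or more at the single tested concentration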;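 note: wild-type TIM10 isogenic control strain grown at permissive 25 °C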
tim23-1 inh – growth inhibitors of tim23-1 mutant yeast, primary screen, luminescence, uHTS. S. cerevisiae tim23-1 growth, BacTiter-Glo luminescence, 24 h. inhibition, % at 20 µM. 330,000 compounds, 1.3% hits;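 active = growth inhibition of the mutant yeast at or above 50%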;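 note: temperature-sensitive mutant grown at 25 °C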
tim10-1 conf – growth inhibitors of tim10-1 mutant yeast, confirmation, single concentration, luminescence, S. cerevisiae | shares compounds with tim10-1 inh | S. cerevisiae tim10-1 ts strain growth, BacTiter-Glo, 24 h | inhibition, % at 20 µM | 7,400 compounds, 56% hits | AID 463213, 2010;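 active = inhibition of yeast growth at or above a set limit in either of two repeat tests at 20 µM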;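 note: tim10-1 mutant grown at permissive 25 °C to find synthetic lethal compounds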
Numbers stand for hits; 0 = inactive; ? = inconclusive; - = no result shown.

SMILES	V-ATPase pH	SKKanGAS inh	PfHsp90 set2	tim10-1 inh	TIM10 inh	tim23-1 inh	tim10-1 conf
Clc1ccccc1-c1nn2c(-c3ccncc3)nnc2s1	0	0	-	43	0	0	43
Cc1ccc(NC(=S)Nc2ccc(OC(F)F)c(Cl)c2)cc1Cl	0	0	0	-	-	-	-
COc1ccc(OC)c(NC(=O)Cc2coc3ccc4ccccc4c23)c1	0	0	0	42	0	0	0
O=C(NCC1(N2CCCCC2)CCCCC1)c1cccc(S(=O)(=O)Nc2ccc(F)cc2)c1	0	-	0	0	0	0	-
COc1ccc(CNCc2cc(Cl)ccc2O)cc1	0	-	0	0	0	0	-
CCCC(c1nnnn1Cc1cccs1)N1CCN(c2ccc(OC)cc2)CC1 (stereo not drawn)	0	0	0	42.8	0	0	0
CN(C(=O)COC(=O)CCc1c[nH]c2ccccc12)c1ccccc1	0	0	0	43	0	0	0
CC(Sc1nnc2ccccn12)C(N)=O (stereo not drawn)	0	0	0	0	0	0	-
CCN(CC)C(=O)Cn1cc([N+](=O)[O-])cc1[N+](=O)[O-]	0	-	0	-	-	-	-
CCOC(=O)C1=NNC(C(=O)c2ccc(C)cc2)C1c1ccc(OC)cc1 (stereo not drawn)	0	0	0	41.1	0	0	0
Cc1ccc(-c2cc(-c3ccccc3Cl)c(C#N)c(N)n2)o1	0	0	0	40.7	0	0	0
Cc1cccc(OCC(=O)Nc2nccs2)c1C	0	0	0	42	0	0	0
CN(c1ccc(Br)cc1)S(=O)(=O)c1ccc2[nH]cc(C(=O)NCCN3CCOCC3)c(=O)c2c1	0	0	0	0	0	0	-
O=C(c1cc2ccccc2oc1=O)N(Cc1cccs1)Cc1cccs1	0	0	0	42.4	0	0	0
O/N=C(/c1ccc(Cl)cc1)C1CC1c1ccccc1 (stereo not drawn)	0	0	0	50.6	0	0	0
CC1CN(C(=O)Nc2ccc3snnc3c2)c2ccccc21 (stereo not drawn)	0	0	0	47.5	0	0	0
CCCCCCCNC1=CC(=O)CC(c2ccco2)C1 (stereo not drawn)	0	0	0	50	0	0	0
CCOC(=O)CCCC(=O)N1CCOCCOCCOCC1	0	0	0	0	0	0	-
Cc1ccc(-n2nnnc2-c2cnn(-c3ccc(F)cc3)c2C(F)(F)F)cc1	0	0	0	41	0	0	0
N#C/C(=N\Nc1cccc(Cl)c1)C(=O)c1ccccc1	0	0	0	42	0	0	0
CCOC(=O)c1ccc(NC(=O)CC2COc3ccccc3O2)cc1 (stereo not drawn)	0	0	0	41	0	0	0
C=CCn1c(=O)/c(=C2/SC(C)=C(C)N2CC)s/c1=C1/C(=O)N(CC)C(=S)N1c1ccccc1	0	0	0	0	0	0	-
O=C(NC(=S)Nc1nc2ccc(F)cc2s1)c1ccco1	0	0	0	0	0	0	-
COCc1ccc(CN2CCCC(C(=O)Nc3ccc(-c4cscn4)cc3)C2)o1 (stereo not drawn)	0	0	0	0	0	0	-
Cc1cccc(-n2nc(C(=O)c3ccco3)cc(-c3nc4ccccc4[nH]3)c2=N)c1	0	?	0	50	0	0	0
SMILES	V-ATPase pH	SKKanGAS inh	PfHsp90 set2	tim10-1 inh	TIM10 inh	tim23-1 inh	tim10-1 conf
c1ccc(-c2cc(-c3nnc4n3N=C(c3ccc5ccccc5c3)CS4)[nH]n2)cc1	0	0	0	48	0	0	0
CCN(CC)C(=O)[C@H]1CC(CC(=O)NCCCOC)C(=O)N2CCc3c([nH]c4ccccc34)[C@]12C (stereo partly drawn)	0	-	0	0	0	0	-
O=C(NC(=S)Nc1cc(Cl)ccc1Cl)c1ccco1	0	-	-	-	-	-	-
Cc1ccc(C(=O)NNC(=O)c2n[nH]c(=O)c3ccccc23)cc1C	0	-	0	0	0	0	-
CCOC(=O)C1CCN(C(=O)C2CCCN(S(=O)(=O)c3ccc(OCC)c(Cl)c3)C2)CC1 (stereo not drawn)	0	0	0	0	0	0	-
Cn1c(-c2ccccc2)c(/C=N/NC(=O)c2cccnc2)c2ccccc21	0	0	0	0	0	0	-
COc1ccc(/C=C/C(=O)N(C)c2ccccc2C(=O)O)cc1	0	0	0	0	0	0	-
O=C(Nn1c(SCc2ccc(F)cc2)nc2ccsc2c1=O)c1ccccc1	0	0	0	40	0	0	0
S=c1[nH]nc(Nc2ccc(Cl)cc2)s1	0	0	0	40.4	0	0	34.2
O=c1c(O)c(-c2ccccc2)oc2ccccc12	0	-	0	-	-	-	-
CCOC(=O)[C@H]1[C@H]2COc3ccccc3[C@@H]2N2C(=O)CNC(=O)[C@@]12C	0	-	-	0	0	0	-
Fc1ccc(-n2nnnc2-c2cnc(-c3cccs3)nc2C(F)(F)F)cc1	0	0	-	41	0	0	0
Cc1ccc(N=Nc2c(O)n(CN3CCOCC3)c3ccccc23)cc1	0	0	-	44	0	0	32
FC(F)(F)c1nc(N2CCCC2)ncc1-c1nnnn1-c1ccc(Cl)cc1	0	0	0	40	0	0	0
Cc1ncc(CC(=O)n2cc(C(=O)c3cc(F)ccc3O)cn2)s1	0	0	0	0	0	0	-
COc1ccc(/C(N)=N/OC(=O)C2CCCCC2)cc1	0	0	0	51	0	0	31
C[C@H](CO)N1C[C@H](C)[C@@H](CN(C)C(=O)NC2CCCCC2)Oc2ccc(NC(=O)Nc3ccccc3)cc2C1=O	0	-	0	0	0	0	-
COc1cc(C)c(Br)cc1S(=O)(=O)N1CCCC1	0	0	0	0	0	0	-
CCc1ccc2oc(=O)cc(CN3CCCCC3)c2c1	0	0	0	0	0	0	-
CCNC(=S)N/N=C(\C)c1cccc([N+](=O)[O-])c1	0	0	0	44	0	0	0
COC(=O)c1ccsc1NC(=O)CCS(=O)(=O)c1ccccc1	0	0	0	41.5	0	0	0
CNC(=O)Nc1cccc(-c2cc(-c3c(Cl)cccc3Cl)no2)c1	0	0	0	0	0	0	-
Fc1ccc(-c2nc3nc4ccccc4nc3n2Cc2ccco2)cc1	0	0	0	43	0	0	33
COc1ccc(CN(C2CCCC2)S(=O)(=O)c2ccc(-n3cnnn3)cc2)cc1	0	0	0	40.2	0	0	34.7
CC(C)(C)S(=O)(=O)N1C[C@H]2CC/C=C\C/C=C\2[C@@H]1CCO	0	-	-	-	-	-	-
CC(C)C(c1nnnn1Cc1ccco1)N1CCN(c2cccc(Cl)c2)CC1 (stereo not drawn)	0	0	0	41.1	0	0	0
N/C(=N\OC(=O)COc1ccc2ccccc2c1Br)c1ccccn1	0	0	0	43.2	0	0	54.9
Cc1cc(C)c(S(=O)(=O)c2cccc(Cl)c2)c(=O)[nH]1	0	0	0	0	0	0	-

Source: PubChem
